From PubChem BioAssay AID651871 (Sanford-Burnham Center for Chemical Genomics, 2012)
Values joined by “and” are separate entries in the source; they are usually repeats but may differ in a detail not shown here. Equal values may be shown once.

system: H9c2; assay: cardiomyocyte survival under oxidative or metabolic stress – cell-based, panel, H9c2 and HL-1, ATP luminescence, set 2, SAR follow-up (AID 651871); settings: H9c2/HL-1 cardiomyocytes, 2-deoxyglucose stress, with 2-deoxyglucose; run 2, at 79 µM (top of the series);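 note: cells exposed to stressor for 2 h before ATP readout; reference of the scale not given here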

| SMILES | activity (protection/inhibition) |
| --- | --- |
| COc1ccc2nc(-c3cc(OC)c(OC)c(OC)c3)cc(C(=O)NCC(=O)Nc3ccc(C(C)=O)cc3)c2c1 | 82.4% |
| COc1ccc2c(c1OC)C(=O)N1c3ccccc3C(=O)N(Cc3cccc(Cl)c3Cl)C21 (stereo not drawn) | 53% and 81.7% and -4.06% |
| CCOC(=O)c1cccc(NC(=O)CNC(=O)c2cc(-c3cc(OC)c(OC)c(OC)c3)nc3ccccc23)c1 | 78.5% |
